Screening data from PubChem BioAssay.
The list is not random: actives were taken first. Their share in the collection is about 3.1%.
Nrf2 ARE act: activates Nrf2 signaling | actives 0.31% (n = 410,000) | Potency, µM (titrated, usually from 46.1 µM), without a hit: top-dose activation, hits mostly activators | AREc32 ARE-luciferase reporter (MCF7-derived line), luminescence, 24 h | AID 624171; also: potency is read from the fitted curve at half-maximal effect; % of control where 0% means no effect; nearly all actives have a fitted effect of over 65% in size
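For detection, Steady-Glo was added and plates sat 30 min at RT; before that, AREc32_Fluc cells grown overnight in OPTI-MEM/5% FBS had been treated with 23 nL compound for 24 hr at 37 deg C.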
IL-2 act: activates IL-2 in a cell-based reporter assay | IL-2 activation reporter assay, cell-based qHTS; stimulated with anti-CD3/CD4/CD28 beads; in transgenic mouse T cells | activation, % (series mostly up to about 46 µM) | actives 0.065% (n = 360,000); in the data active = activation above about 50%; inconclusive = mostly about 30% to 49%; also: 0% is about no effect
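Readout is EGFP and DsRed signal by fluorescent plate cytometry after 18 h at 37 degrees C. Transgenic mouse T cells (750/well) received compound for 60 min before bead stimulation (anti-CD3, anti-CD4, anti-CD28); memory T cells served as non-tolerant control.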
BRCA1 expr up: activators of BRCA1 expression. actives 1.1% (n = 380,000). Potency, µM (titrated, usually from 46.1 µM), for inactives: at the highest dose activation, hits mostly activators. MCF7-BRCA1-FFLuc reporter, luminescence, 48 h; response scale: scaled: vehicle 0%, 10 µM genistein 100%; also: potency is read from the fitted curve at half-maximal effect; nearly all actives have a fitted effect of over 80% in size
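Reporter cells (MCF7, BRCA1 promoter-firefly luciferase) received library compounds across a concentration series for 48 h. End-point luminescence was measured and concentration-effect curves derived after normalization.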
ELG1 DNA repair: inhibitors of ELG1-dependent DNA repair in HEK293T cells. AID 504467. Potency, µM (highest dose often 46.1 µM), without a hit: at the top dose activity change, negative = inhibition, actives largely listed as inhibitors. actives 2.3% (n = 330,000). HEK293T ELG1-luciferase reporter, luminescence, 16 h; DNA damage induced by 5-fluorouridine; also: potency is read from the fitted curve at half-maximal effect; % is scaled to controls: 0 for no effect and ±100 for the full control effect; nearly all actives have a fitted effect of over 55% in size
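Cells (2,000 per well) received 5-fluorouridine plus test compound or DMSO and were incubated 16 hr at 37 °C, 5% CO2. Luciferase activity was read by luminescence 30 min after ONE-Glo addition; signal suppression marked inhibition of damage-induced ELG1 function.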
* hit, by the source's call; ? = inconclusive; . = not tested or not shown. Unless noted, calls follow the shape of the dose curve; as a rule, active = well fitted curve in the direction sought with a large enough effect; inconclusive = small, poorly fitted or top-dose-only effect, or another doubt; inactive = no such curve, though single readings can be large; an effect the other way counts as inactive or inconclusive.

SMILES	Nrf2 ARE act	IL-2 act	BRCA1 expr up	ELG1 DNA repair
O=C(COc1ccc([N+](=O)[O-])cc1)N1CCC(c2nc3ccccc3s2)CC1	-1%	.	.	.
O=C(NCCCCNC(=O)c1ccc(F)cc1)c1ccc(F)cc1	0%	0	-17%	0%
Cc1ccc(NC(=O)c2sc3ncn(Cc4cccc(F)c4)c(=O)c3c2C)c(Br)c1	0%	.	.	.
O=C(Nc1ccc2nc(-c3ccccc3)[nH]c2c1)c1cccs1	3%	0	7.1µM*	?
COC(=O)c1ccccc1NC(=O)COc1ccccc1	10%	-2	-29%	27%
Cc1cccc(Cc2c(C)nc3nc(SCc4ccccc4C)nn3c2C)c1	1%	.	.	.
C=CCn1c(=O)c2c3c(sc2n2c(Nc4ccc(OC)cc4)nnc12)CCCC3	0%	4	-50%	8.2µM*
C=CCn1c(-c2ccc(OC)cc2)nc2ccccc21	3%	1	10µM*	?
CCC(=O)Nc1ccc2nc(SCCOc3ccc(C)cc3OC)sc2c1	4%	.	-3%	.
Cc1ccc(/C=C/c2onc(C)c2S(=O)(=O)N2CCC(C(=O)NCc3ccc(OC(C)C)cc3)CC2)cc1	3%	.	.	.
Cc1cc(C)c2nc(NC(=O)c3ccc4c(=O)n5c(nc4c3)CCCCC5)sc2c1	-1%	-1	-45%	10µM*
COc1cccc(/C=C/c2onc(C)c2S(=O)(=O)N2CCC(C(=O)N3CCCCC3)CC2)c1	-1%	.	.	.
CSc1ccc(CNC(=O)CCn2ccc3cc(S(=O)(=O)N4CCC(C)CC4)ccc32)cc1	4%	.	.	.
Cc1ccc2c(c1)-c1onc(C(=O)N3CCN(c4ccc(Cl)cc4)CC3)c1CO2	-1%	.	1%	.
CC(C)c1ccc(NC(=O)Cn2cc(S(=O)(=O)Cc3cccc(Cl)c3)c3ccccc32)cc1	-1%	.	.	.
CCSc1ccc(/C(N)=N/OC(=O)c2cccs2)cn1	?	-3	10µM*	?
O=C(O)CNC(=O)c1ccccc1NC(=O)c1ccco1	1%	-1	-1%	0%
CCc1ccccc1NC(=O)c1nn(-c2ccc(C)cc2)c(=O)c2c1c1ccccc1n2C	5%	.	.	.
Clc1ccc2nc(-c3ccco3)c(Cc3ccccc3)n2c1	10µM*	-1	3%	.
CCOc1cc(C2CC(=O)Nc3c2c(=O)nc(SCc2cccc(Cl)c2)n3C)ccc1O (centres undefined)	1%	.	.	.
CCc1nnc(NC(=O)CSc2nnc(-c3ccccc3O)n2CC)s1	-1%	-2	1%	1%
O=C(N/N=C/c1cc([N+](=O)[O-])ccc1O)c1c[nH]c2ccccc12	0%	0	-40%	8.2µM*
CCOC(=O)c1c(NC(=O)CSc2nc3cc(Cl)ccc3c(=O)n2Cc2ccco2)sc(C(=O)N(C)C)c1C	0%	-6	-55%	3.3µM*
COc1ccc(Cl)cc1NC(=O)CN1C(=O)C(C)(C)c2cc(S(=O)(=O)N3CCCCC3)ccc21	5%	.	.	.
COc1cccc(NC(=O)CSc2nnc(-c3cccc(OC)c3)o2)c1	5%	.	.	.
SMILES	Nrf2 ARE act	IL-2 act	BRCA1 expr up	ELG1 DNA repair
Cc1onc(-c2ccccc2)c1C(=O)c1c[nH]c(C(=O)NCCCN2CCOCC2)c1	0%	4	-2%	-1%
Cc1cc(Sc2ccc(Cl)cc2)nc2ccccc12	1%	.	.	.
Cn1nc(-c2ccc(Cl)cc2)c2cc(C(=O)NCC3CCCO3)sc21 (centres undefined)	20%	0	-44%	16µM*
CCc1ccc(-n2nc(C)c3c(C(=O)Nc4cc(OC)cc(OC)c4)cc(C)nc32)cc1	8%	.	.	.
COc1ccc(C(C(=O)NCc2ccccc2)N(C(=O)Cn2nnc3ccccc32)c2cccc(OC)c2)cc1 (centres undefined)	-1%	.	.	.
CC(=O)N1CCN(c2ccc(NC(=O)c3ccc4c(c3)OCCO4)cc2)CC1	-1%	0	4%	2%
Cc1sc2ncnc(SCC(=O)c3cccs3)c2c1C	14µM*	-3	67%	?
COCCNC(=S)N1CCc2cc(OC)c(OC)cc2C1COc1ccc(F)cc1 (centres undefined)	0%	-3	0%	16µM*
Cc1cccc2c1-c1sc(C(=O)N3CCCCC3)cc1CO2	0%	-5	6.3µM*	?
COc1cc2c(cc1OC)CN(c1ccc3ccccc3n1)CC2	2%	0	11µM*	?
Cc1nc2ccccn2c1C(=O)NCc1ccc2c(c1)OCO2	0%	-2	-36%	16µM*
COc1ccc(CN(C)C(=O)/C=C/c2ccc(S(=O)(=O)N3CCOCC3)cc2)cc1F	3%	-2	-19%	23µM*
CC1=C(C(=O)Nc2ccccc2)C(c2ccncc2)n2nc(SCc3ccccc3)nc2N1 (centres undefined)	0%	.	2%	.
Cc1ccc(-c2[nH]ncc2/C=N/n2c(COc3ccccc3C)nc3ccccc3c2=O)cc1	10%	-1	-90%	2.6µM*
O=C(CSc1ncnc2nc[nH]c12)N1CCN(c2ccc(Cl)cc2)CC1	2%	-2	-62%	18µM*
Clc1ccc(N=c2ssnc2Cl)cc1	7%	-1	-60%	16µM*
COc1ccccc1CCNC(=O)C(C)Sc1nc(-c2ccccc2)cc(C(F)(F)F)n1 (centres undefined)	0%	.	-17%	.
O=C1c2ccccc2C(=O)c2c1ccc1c(=O)n(C3CCCCC3)[nH]c21	0%	1	-89%	21µM*
CCOC(=O)c1ccc(OC(=O)c2cn(-c3ccc(C)cc3)c(=O)c3ccccc23)cc1	1%	.	.	.
Cc1cc(NC(=O)CC#N)n(-c2nc3ccccc3[nH]2)n1	11%	0	-43%	12µM*
COc1ccc([C@H]2CC(=O)C=C(c3cccc(Cl)c3O)C2)cc1OC	6%	0	-9%	?
OC[C@@H]1CN(Cc2cccs2)C[C@H](n2cnc3c(NCc4ccco4)ncnc32)O1	15%	0	8%	.
Cc1[nH]n(C2=NCCS2)c(=O)c1N=Nc1cccc(C(F)(F)F)c1	0%	0	-44%	2.9µM*
COc1ccc(CN2CCN(C(=O)c3cccc4ccccc34)CC2)cc1OC	0%	0	-19%	12µM*
COc1cc(OC)c(NC(=O)Nc2cccc(OCc3cc(=O)n4ccccc4n3)c2)cc1Cl	1%	.	.	.
SMILES	Nrf2 ARE act	IL-2 act	BRCA1 expr up	ELG1 DNA repair
CCCOc1ccc(CNC(=O)c2oc3ccc4c(c3c2C)C(=O)CC(C)(CC)O4)cc1 (centres undefined)	3%	.	.	.
CC(=O)Nc1cccc(OCCCOc2ccc([N+](=O)[O-])cc2)c1	4%	-4	18%	-26%
O=C(CCSc1ccc(Cl)cc1)N1CCN(c2ccc(O)cc2)CC1	4%	1	19%	8.2µM*
CCOC(=O)c1c(NC(C)=O)c2c3c(sc2n1Cc1ccc(Cl)cc1)CCCC3	4%	.	.	.
CCc1cccc(C)c1NC(=O)COC(=O)c1c2c(nc3ccccc13)/C(=C\c1cccs1)CCC2	0%	0	-47%	15µM*
Cc1nnc2n(Cc3ccccc3)c(=O)c3c4c(sc3n12)CCCC4	.	.	.	3%
CN(Cc1ccccc1)C(=O)c1cc(-c2cccc(Cl)c2)on1	6%	.	.	.
Cc1nc2ccc(NC(=O)c3cccs3)cc2c(=O)n1Cc1ccc(Cl)cc1	9%	-2	-100%	7.3µM*
